We go through eleven compounds from PubChem BioAssay (NCI).

Some test systems named below: NCI-H23 lung; NCI-H226 lung; NCI-H322M lung; HOP-62 NSCLC; NCI-H460 lung; HOP-92 NSCLC; NCI-H522 lung; A549/ATCC NSCLC; 786-0 renal; COLO 205 colon.
Common to all, as to experiment: NCI-60 one-dose screen, 48 h (100 = growth as untreated, 0 = no growth, -100 = all killed)
Common to all, as to conditions: 10 µM unless noted

Compounds without any hit were thinned out: in the full panel of roughly 83,000, 20% have a hit.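 Negative percent growth values reflect cell death: -40 means 40% of the cells present at the start died, and -100 means all died.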 Unmarked numbers belong to inactive results. The source made the active and inactive calls. Rule for the calls: active = growth percent below 10; inactive = the rest.

As for `ClC(Cl)c1nc(-c2cccs2)n2nc(-c3ccccc3)cc2n1`, the growth with NCI-H23 lung is 4.85% (active); in the experiment on NCI-H226 lung it was 82.6%; in the experiment with NCI-H322M lung, -28.8% (active); in the experiment on HOP-62 NSCLC, -6.27% (active); with NCI-H460 lung, -40.1% (active); with HOP-92 NSCLC it was -27.7% (active). In addition, the growth is 75.1% in the experiment on NCI-H522 lung, -16.1% (active) with A549/ATCC NSCLC, 40.2% with 786-0 renal and -40.7% (active) with COLO 205 colon.

As to `CCC(=O)Nc1ccc(-c2nc(-c3cccc(O)c3)c(-c3ccnc(Br)c3)[nH]2)cc1`, the growth with NCI-H23 lung was 86%; in the experiment with NCI-H226 lung it was 74.2%; in the experiment on NCI-H322M lung, 73.9%; in the experiment on HOP-62 NSCLC, 75%; in the experiment with NCI-H460 lung, 20.9%; in the experiment on HOP-92 NSCLC, 57.5%. The growth was 57.8% with NCI-H522 lung, 83.6% with A549/ATCC NSCLC, 46.8% in the experiment on 786-0 renal and 80.4% in the experiment on COLO 205 colon.

Regarding `O=S(=O)(Nc1ccc(I)c(Cl)c1)c1ccc(-c2cnc(C3CC3)o2)cc1`, the growth in the experiment with NCI-H23 lung was 33.8%; in the experiment with NCI-H226 lung it was 41.9%; in the experiment with NCI-H322M lung, 46%; in the experiment on HOP-62 NSCLC it was 29%; in the experiment with NCI-H460 lung, 12.6%; in the experiment on HOP-92 NSCLC, 49%. Further, the growth with NCI-H522 lung was 24.7%; with A549/ATCC NSCLC, 50.3%; with 786-0 renal, 41.7%; in the experiment on COLO 205 colon it was 12%.

`CCNC(=O)Oc1ccc(/C(=C(/C)c2ccc(Cl)cc2)c2ccc(OCCN3CCCC3)cc2)cc1`: the growth was 87.5% in the experiment on NCI-H23 lung; 95.8% in the experiment on NCI-H226 lung; 93.3% with NCI-H322M lung; 97% in the experiment on HOP-62 NSCLC; 80.6% in the experiment with NCI-H460 lung; 83.2% in the experiment with HOP-92 NSCLC. Besides, the growth in the experiment on NCI-H522 lung is 96.8%; with A549/ATCC NSCLC it was 73%; in the experiment with 786-0 renal, 71.4%; in the experiment on COLO 205 colon, 88.8%.

For `CNC(=O)c1cc(N2CCc3cc(NC(=O)Nc4ccc(Cl)c(Cl)c4)ccc32)ccn1`, the growth was 95.9% with NCI-H23 lung; 95.9% in the experiment on NCI-H226 lung; 98.6% with NCI-H322M lung; 87% with HOP-62 NSCLC; 82.5% in the experiment with NCI-H460 lung; 88.9% with HOP-92 NSCLC. In addition, the growth in the experiment with NCI-H522 lung is 68.5%; in the experiment with A549/ATCC NSCLC it was 76.3%; with 786-0 renal it was 67.2%; with COLO 205 colon, 77.3%.

As for `O=C(CN1C(=O)CSC1=O)Nc1ccc(C(=O)/C=C/c2cc3ccccc3nc2Cl)cc1`, the growth in the experiment on NCI-H23 lung is 68.4%; with NCI-H226 lung, 89.1%; in the experiment with NCI-H322M lung, 96.1%; in the experiment on HOP-62 NSCLC, 97.5%; with NCI-H460 lung, 85.7%; with HOP-92 NSCLC, 94.4%. In addition, the growth was 66.9% in the experiment on NCI-H522 lung, 78.2% with A549/ATCC NSCLC, 73.3% in the experiment on 786-0 renal and 111% in the experiment on COLO 205 colon.

Turning to `Oc1ccc(CSc2nnc(-c3ccncc3)o2)c2cccnc12`, the growth was 17.7% with NCI-H23 lung; 22.7% in the experiment with NCI-H226 lung; 39.4% in the experiment on NCI-H322M lung; 12.3% with HOP-62 NSCLC; 4.37% (active) in the experiment on NCI-H460 lung; -20.8% (active) in the experiment on HOP-92 NSCLC. For the same compound, the growth is 11.6% in the experiment on NCI-H522 lung, 15.4% in the experiment with A549/ATCC NSCLC, 31.3% in the experiment with 786-0 renal and 68.4% in the experiment on COLO 205 colon.

For the compound `N=c1c2cc(-c3ccccc3)oc2ncn1/N=C/c1ccccc1`, the growth is 98.1% in the experiment on NCI-H23 lung; 98.9% in the experiment on NCI-H226 lung; 94.5% in the experiment on NCI-H322M lung; 87.4% in the experiment on HOP-62 NSCLC; 57.6% in the experiment with NCI-H460 lung; 92% in the experiment with HOP-92 NSCLC. Moreover, the growth is 42.1% with NCI-H522 lung, 71.2% in the experiment on A549/ATCC NSCLC, 78.6% in the experiment on 786-0 renal and 88.1% in the experiment with COLO 205 colon.

With `C=CCn1c(SCC(=O)c2ccc(OC)cc2)nnc1-c1ccc(OC)cc1`, the growth in the experiment on NCI-H23 lung is 97.6%; in the experiment with NCI-H226 lung, 87.1%; in the experiment on NCI-H322M lung it was 97.4%; in the experiment on HOP-62 NSCLC it was 102%; in the experiment with NCI-H460 lung it was 102%; in the experiment on HOP-92 NSCLC, 88.9%. The growth was 99% in the experiment with NCI-H522 lung, 99.2% with A549/ATCC NSCLC, 99.4% in the experiment with 786-0 renal and 98.8% in the experiment on COLO 205 colon.

For `CC1(C)CC[C@]2(C(=O)N3CCCN(CC#N)CC3)CC[C@]3(C)C(=CC[C@@H]4[C@@]5(C)CC[C@H](O)C(C)(C)[C@@H]5CC[C@]43C)[C@H]2C1`, the growth in the experiment on NCI-H23 lung was 55.6%; with NCI-H226 lung, 71.1%; in the experiment on NCI-H322M lung, 94.9%; in the experiment on HOP-62 NSCLC, 70.8%; in the experiment with NCI-H460 lung, 16.8%; in the experiment with HOP-92 NSCLC, 19.3%. Besides, the growth with NCI-H522 lung is 67.5%; in the experiment on A549/ATCC NSCLC, 39.1%; in the experiment with 786-0 renal it was 68.6%; in the experiment on COLO 205 colon, -15.5% (active).

As to `COc1cccc(/C=C/C(=O)c2ccc(NC(=O)COc3cccc4cccnc34)cc2)c1`, the growth is 99.3% with NCI-H23 lung; 93.9% in the experiment with NCI-H226 lung; 95.5% in the experiment on NCI-H322M lung; 112% in the experiment with HOP-62 NSCLC; 101% in the experiment with NCI-H460 lung; 107% in the experiment on HOP-92 NSCLC. In addition, the growth in the experiment on NCI-H522 lung was 90.2%; with A549/ATCC NSCLC it was 95.2%; with 786-0 renal it was 96.8%; in the experiment on COLO 205 colon it was 105%.
